Measurements from PubChem BioAssay AID1159580 (chemical genetic matrix, 2015).
The campaign covered roughly 5,500 compounds. About 2,000 (36%) were called active. About 18% were inconclusive and are not listed. Rule as the data show it: active = normalized growth mostly below about 0.91 (no sharp cut-off); inconclusive = no clear call, values can overlap the other calls; inactive = mostly above about 0.92. The list shows a part of the results.

Assay: chemical genetic growth profiling, strain panel (AID 1159580);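 also: tested at 20 µM; growth read once vehicle control cultures reached saturation at 30 °C; 1 = growth at the plate median or of vehicle wells; lower values mean less growth of the strain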
Details: growth OD

Measured: normalized growth

C1CNCCN1
inactive: S. cerevisiae deletion strains, locus YJR066W, strain TOR1, active compounds read low 0.957 | S. cerevisiae deletion strains, locus YJR075W, strain HOC1, active compounds read low 1.02 | S. cerevisiae deletion strains, locus YKL009W, strain mrt4, active compounds read low 0.989 | S. cerevisiae deletion strains, locus YKL068W, active compounds read low 0.999 | S. cerevisiae deletion strains, locus YKL085W, strain MDH1 (second series), active compounds read low 1.01 | S. cerevisiae deletion strains, locus YKL085W, strain MDH1, active compounds read low 1.01 | S. cerevisiae deletion strains, locus YKL160W, strain elf1, active compounds read low 1.02 | S. cerevisiae deletion strains, locus YKL190W, strain CNB1, active compounds read low 1 | S. cerevisiae deletion strains, locus YKR001C, strain vps1, active compounds read low 1 | S. cerevisiae deletion strains, locus YKR026C, strain gcn3, active compounds read low 1.01 | S. cerevisiae deletion strains, locus YKR091W, strain srl3, active compounds read low 1.01 | S. cerevisiae deletion strains, locus YLL001W, strain dnm1, active compounds read low 1.02 | S. cerevisiae deletion strains, locus YLL026W, active compounds read low 1.01 | S. cerevisiae deletion strains, locus YLL041C, strain sdh2, active compounds read low 1.02 | S. cerevisiae deletion strains, locus YLR027C, strain aat2, active compounds read low 1.01 | S. cerevisiae deletion strains, locus YLR039C, strain RIC1, active compounds read low 1.01 | S. cerevisiae deletion strains, locus YLR058C, strain SHM2, active compounds read low 1.01 | S. cerevisiae deletion strains, locus YLR102C, strain apc9, active compounds read low 0.994 | S. cerevisiae deletion strains, locus YLR113W, strain HOG1, active compounds read low 1.02 | S. cerevisiae deletion strains, locus YLR221C, strain rsa3, active compounds read low 1.01 | S. cerevisiae deletion strains, locus YLR258W, strain gsy2, active compounds read low 1.01 | S. cerevisiae deletion strains, locus YLR262C, strain YPT6 (second series), active compounds read low 1.03 | S. cerevisiae deletion strains, locus YLR262C, strain YPT6, active compounds read low 1.02 | S. cerevisiae deletion strains, locus YLR268W, strain sec22, active compounds read low 0.987 | S. cerevisiae deletion strains, locus YLR320W, strain mms22, active compounds read low 1.02 | S. cerevisiae deletion strains, locus YLR330W, strain CHS5, active compounds read low 1.01 | S. cerevisiae deletion strains, locus YLR342W, strain FKS1 (second series), active compounds read low 1.02 | S. cerevisiae deletion strains, locus YLR342W, strain FKS1, active compounds read low 1.02 | S. cerevisiae deletion strains, locus YLR357W, strain rsc2, active compounds read low 1.02 | S. cerevisiae deletion strains, locus YLR370C, strain arc18, active compounds read low 1.02 | S. cerevisiae deletion strains, locus YLR371W, strain rom2, active compounds read low 0.997 | S. cerevisiae deletion strains, locus YLR384C, strain iki3, active compounds read low 1.01 | S. cerevisiae deletion strains, locus YLR418C, strain cdc73, active compounds read low 0.994 | S. cerevisiae deletion strains, locus YML016C, strain PPZ1, active compounds read low 1.02 | S. cerevisiae deletion strains, locus YML032C, strain rad52, active compounds read low 0.989 | S. cerevisiae deletion strains, locus YML120C, strain ndi1, active compounds read low 1 | S. cerevisiae deletion strains, locus YML124C, strain tub3, active compounds read low 0.999 | S. cerevisiae deletion strains, locus YMR058W, strain fet3, active compounds read low 1.02 | S. cerevisiae deletion strains, locus YMR078C, strain ctf18, active compounds read low 1 | S. cerevisiae deletion strains, locus YMR125W, strain sto1, active compounds read low 1.03 | S. cerevisiae deletion strains, locus YMR129W, active compounds read low 1.01 | S. cerevisiae deletion strains, locus YMR205C, strain PFK2, active compounds read low 1.03 | S. cerevisiae deletion strains, locus YMR223W, strain ubp8, active compounds read low 0.987 | S. cerevisiae deletion strains, locus YMR231W, strain pep5, active compounds read low 1.02 | S. cerevisiae deletion strains, locus YMR263W, strain SAP30, active compounds read low 1.01 | S. cerevisiae deletion strains, locus YMR307W, strain GAS1, active compounds read low 1.04 | S. cerevisiae deletion strains, locus YNL067W, strain RPL9B, active compounds read low 1.02 | S. cerevisiae deletion strains, locus YNL071W, strain lat1, active compounds read low 1.01 | S. cerevisiae deletion strains, locus YNL128W, strain TEP1, active compounds read low 1.01 | S. cerevisiae deletion strains, locus YNL153C, strain GIM3, active compounds read low 1.02 | S. cerevisiae deletion strains, locus YNL183C, strain NPR1, active compounds read low 0.975 | S. cerevisiae deletion strains, locus YNL209W, strain ssb2, active compounds read low 1.02 | S. cerevisiae deletion strains, locus YNL233W, strain BNI4, active compounds read low 1.01 | S. cerevisiae deletion strains, locus YNL248C, strain rpa49, active compounds read low 1.01 | S. cerevisiae deletion strains, locus YNL250W, strain rad50, active compounds read low 0.993 | S. cerevisiae deletion strains, locus YNL271C, strain bni1, active compounds read low 1 | S. cerevisiae deletion strains, locus YNL298W, strain CLA4, active compounds read low 0.985 | S. cerevisiae deletion strains, locus YNL307C, strain MCK1, active compounds read low 0.996 | S. cerevisiae deletion strains, locus YNL322C, strain KRE1 (second series), active compounds read low 1.02 | S. cerevisiae deletion strains, locus YNL322C, strain KRE1, active compounds read low 1.01 | S. cerevisiae deletion strains, locus YNR049C, strain mso1, active compounds read low 1.01 | S. cerevisiae deletion strains, locus YNR052C, strain pop2, active compounds read low 1.01 | S. cerevisiae deletion strains, locus YOL006C, strain TOP1, active compounds read low 1.06 | S. cerevisiae deletion strains, locus YOL012C, strain htz1 1.02 | S. cerevisiae deletion strains, locus YOL147C, strain pex11, active compounds read low 0.985 | S. cerevisiae deletion strains, locus YOR001W, strain rrp6, active compounds read low 1.01 | S. cerevisiae deletion strains, locus YOR061W, strain CKA2, active compounds read low 1.01 | S. cerevisiae deletion strains, locus YOR069W, strain VPS5, active compounds read low 1 | S. cerevisiae deletion strains, locus YOR070C, strain gyp1, active compounds read low 1.03 | S. cerevisiae deletion strains, locus YOR080W, strain dia2, active compounds read low 1.02 | S. cerevisiae deletion strains, locus YOR083W, strain WHI5, active compounds read low 1.02 | S. cerevisiae deletion strains, locus YOR106W, strain vam3, active compounds read low 1.02 | S. cerevisiae deletion strains, locus YOR136W, strain idh2, active compounds read low 0.99 | S. cerevisiae deletion strains, locus YOR144C, strain elg1, active compounds read low 1 | S. cerevisiae deletion strains, locus YOR184W, strain ser1, active compounds read low 0.981 | S. cerevisiae deletion strains, locus YOR231W, strain MKK1, active compounds read low 1.01 | S. cerevisiae deletion strains, locus YOR265W, strain rbl2, active compounds read low 1.01 | S. cerevisiae deletion strains, locus YOR270C, strain vph1, active compounds read low 1.01 | S. cerevisiae deletion strains, locus YOR290C, strain snf2, active compounds read low 0.996 | S. cerevisiae deletion strains, locus YOR316C, strain cot1, active compounds read low 0.997 | S. cerevisiae deletion strains, locus YPL051W, strain arl3, active compounds read low 1.01 | S. cerevisiae deletion strains, locus YPL055C, strain LGE1, active compounds read low 1.03 | S. cerevisiae deletion strains, locus YPL078C, strain atp4, active compounds read low 1.01 | S. cerevisiae deletion strains, locus YPL106C, strain sse1, active compounds read low 1.01 | S. cerevisiae deletion strains, locus YPL240C, strain hsp82, active compounds read low 1.03 | S. cerevisiae deletion strains, locus YPL256C, strain CLN2, active compounds read low 0.996 | S. cerevisiae deletion strains, locus YPR119W, strain clb2, active compounds read low 0.985 | S. cerevisiae deletion strains, locus YPR141C, strain kar3, active compounds read low 0.992 | S. cerevisiae deletion strains, locus YPR163C, strain tif3, active compounds read low 0.997 | S. cerevisiae deletion strains, locus YPR167C, strain met16, active compounds read low 0.985 | S. cerevisiae deletion strains, strain wtn01, active compounds read low 0.993 | S. cerevisiae strains, strain wild type, active compounds read low 0.999
